Test [1] deals with T1, Inhibitor of nuclear factor kappa-B kinase subunit epsilon (Homo sapiens) (UniProt Q14164).
T1 sequence (whole entry): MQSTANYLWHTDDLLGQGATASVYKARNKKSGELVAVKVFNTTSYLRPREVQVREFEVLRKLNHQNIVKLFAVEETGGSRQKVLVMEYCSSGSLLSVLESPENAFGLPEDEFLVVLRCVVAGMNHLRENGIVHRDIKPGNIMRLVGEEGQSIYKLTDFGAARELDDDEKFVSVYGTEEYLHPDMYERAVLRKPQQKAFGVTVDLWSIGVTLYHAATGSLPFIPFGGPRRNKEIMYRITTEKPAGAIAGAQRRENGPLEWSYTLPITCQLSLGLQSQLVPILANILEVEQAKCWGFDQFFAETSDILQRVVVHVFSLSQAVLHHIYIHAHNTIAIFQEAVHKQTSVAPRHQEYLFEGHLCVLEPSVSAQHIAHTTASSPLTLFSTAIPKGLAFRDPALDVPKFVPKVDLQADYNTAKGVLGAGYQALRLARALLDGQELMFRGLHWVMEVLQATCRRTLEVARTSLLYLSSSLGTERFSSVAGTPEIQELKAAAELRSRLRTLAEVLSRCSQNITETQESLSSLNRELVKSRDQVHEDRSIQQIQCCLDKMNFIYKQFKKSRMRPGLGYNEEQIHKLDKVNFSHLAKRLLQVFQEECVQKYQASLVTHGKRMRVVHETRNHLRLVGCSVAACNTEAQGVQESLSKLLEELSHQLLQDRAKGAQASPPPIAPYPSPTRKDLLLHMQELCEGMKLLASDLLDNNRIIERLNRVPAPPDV
Conditions: at 1 µM.

Test [2] deals with T2, Serine/threonine-protein kinase Nek1 (Homo sapiens) (UniProt Q96PY6).
T2 sequence (whole entry): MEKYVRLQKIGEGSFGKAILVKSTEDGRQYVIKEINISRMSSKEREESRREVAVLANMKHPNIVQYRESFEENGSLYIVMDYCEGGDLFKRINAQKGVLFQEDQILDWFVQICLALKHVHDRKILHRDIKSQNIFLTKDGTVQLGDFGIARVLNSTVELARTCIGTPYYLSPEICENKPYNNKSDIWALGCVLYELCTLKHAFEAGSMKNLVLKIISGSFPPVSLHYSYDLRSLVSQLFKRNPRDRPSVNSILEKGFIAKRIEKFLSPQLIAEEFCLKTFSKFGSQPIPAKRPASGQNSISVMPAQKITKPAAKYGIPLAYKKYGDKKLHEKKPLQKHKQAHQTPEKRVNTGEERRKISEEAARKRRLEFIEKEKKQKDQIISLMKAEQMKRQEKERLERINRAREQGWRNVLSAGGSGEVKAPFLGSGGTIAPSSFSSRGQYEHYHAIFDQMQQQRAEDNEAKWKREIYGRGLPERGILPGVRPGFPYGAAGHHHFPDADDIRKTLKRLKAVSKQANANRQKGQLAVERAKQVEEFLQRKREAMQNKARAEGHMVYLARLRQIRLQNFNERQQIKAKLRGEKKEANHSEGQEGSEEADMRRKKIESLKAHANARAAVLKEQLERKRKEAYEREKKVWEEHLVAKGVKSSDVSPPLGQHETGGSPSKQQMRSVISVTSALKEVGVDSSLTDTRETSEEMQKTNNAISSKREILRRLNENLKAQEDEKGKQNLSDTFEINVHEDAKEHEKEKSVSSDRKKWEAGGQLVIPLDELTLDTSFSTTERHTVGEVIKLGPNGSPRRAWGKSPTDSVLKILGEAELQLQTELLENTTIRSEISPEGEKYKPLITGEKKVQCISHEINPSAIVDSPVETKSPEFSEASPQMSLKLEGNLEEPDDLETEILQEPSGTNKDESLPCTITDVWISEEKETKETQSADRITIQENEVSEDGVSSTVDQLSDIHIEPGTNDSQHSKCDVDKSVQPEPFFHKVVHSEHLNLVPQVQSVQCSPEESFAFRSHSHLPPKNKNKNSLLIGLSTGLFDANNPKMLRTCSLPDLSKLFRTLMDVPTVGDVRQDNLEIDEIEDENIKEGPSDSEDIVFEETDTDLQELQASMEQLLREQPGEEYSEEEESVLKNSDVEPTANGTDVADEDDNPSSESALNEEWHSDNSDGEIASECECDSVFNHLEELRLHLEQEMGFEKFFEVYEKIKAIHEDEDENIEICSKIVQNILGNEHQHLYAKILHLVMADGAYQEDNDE
The conditions noted are these: at 0.1 µM.

The target in test [3] is T2, Serine/threonine-protein kinase Nek1 (Homo sapiens). Conditions: at 1 µM.
Test [4] concerns the target T3, Serine/threonine-protein kinase Nek2 (Homo sapiens) (UniProt P51955).
T3 sequence (whole entry): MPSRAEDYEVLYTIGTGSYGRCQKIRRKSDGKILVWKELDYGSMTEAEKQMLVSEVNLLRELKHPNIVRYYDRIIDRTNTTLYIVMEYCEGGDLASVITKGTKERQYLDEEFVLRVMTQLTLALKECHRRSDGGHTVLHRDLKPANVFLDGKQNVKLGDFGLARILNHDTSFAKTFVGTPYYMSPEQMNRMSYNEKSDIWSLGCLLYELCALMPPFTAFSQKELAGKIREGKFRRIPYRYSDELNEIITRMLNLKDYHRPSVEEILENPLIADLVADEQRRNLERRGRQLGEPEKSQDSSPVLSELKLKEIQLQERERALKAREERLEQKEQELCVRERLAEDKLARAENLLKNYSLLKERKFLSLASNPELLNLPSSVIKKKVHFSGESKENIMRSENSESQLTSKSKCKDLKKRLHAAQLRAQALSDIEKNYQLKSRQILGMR
Conditions: at 0.1 µM.

In test [5] the target is T3, Serine/threonine-protein kinase Nek2 (Homo sapiens). The conditions noted are these: at 1 µM.
The target in test [6] is Serine/threonine-protein kinase Nek6 (Homo sapiens) (UniProt Q9HC98). Conditions: at 0.1 µM.
The target is the same in test [7]. The conditions noted are these: at 1 µM.
The target in test [8] is Serine/threonine-protein kinase Nek7 (Homo sapiens) (UniProt Q8TDX7). Conditions: at 0.1 µM.
The target is the same in test [9]. Conditions: at 1 µM.
For test [10], the target named is T4, Serine/threonine-protein kinase Nek9 (Homo sapiens) (UniProt Q8TD19).
T4 sequence (whole entry): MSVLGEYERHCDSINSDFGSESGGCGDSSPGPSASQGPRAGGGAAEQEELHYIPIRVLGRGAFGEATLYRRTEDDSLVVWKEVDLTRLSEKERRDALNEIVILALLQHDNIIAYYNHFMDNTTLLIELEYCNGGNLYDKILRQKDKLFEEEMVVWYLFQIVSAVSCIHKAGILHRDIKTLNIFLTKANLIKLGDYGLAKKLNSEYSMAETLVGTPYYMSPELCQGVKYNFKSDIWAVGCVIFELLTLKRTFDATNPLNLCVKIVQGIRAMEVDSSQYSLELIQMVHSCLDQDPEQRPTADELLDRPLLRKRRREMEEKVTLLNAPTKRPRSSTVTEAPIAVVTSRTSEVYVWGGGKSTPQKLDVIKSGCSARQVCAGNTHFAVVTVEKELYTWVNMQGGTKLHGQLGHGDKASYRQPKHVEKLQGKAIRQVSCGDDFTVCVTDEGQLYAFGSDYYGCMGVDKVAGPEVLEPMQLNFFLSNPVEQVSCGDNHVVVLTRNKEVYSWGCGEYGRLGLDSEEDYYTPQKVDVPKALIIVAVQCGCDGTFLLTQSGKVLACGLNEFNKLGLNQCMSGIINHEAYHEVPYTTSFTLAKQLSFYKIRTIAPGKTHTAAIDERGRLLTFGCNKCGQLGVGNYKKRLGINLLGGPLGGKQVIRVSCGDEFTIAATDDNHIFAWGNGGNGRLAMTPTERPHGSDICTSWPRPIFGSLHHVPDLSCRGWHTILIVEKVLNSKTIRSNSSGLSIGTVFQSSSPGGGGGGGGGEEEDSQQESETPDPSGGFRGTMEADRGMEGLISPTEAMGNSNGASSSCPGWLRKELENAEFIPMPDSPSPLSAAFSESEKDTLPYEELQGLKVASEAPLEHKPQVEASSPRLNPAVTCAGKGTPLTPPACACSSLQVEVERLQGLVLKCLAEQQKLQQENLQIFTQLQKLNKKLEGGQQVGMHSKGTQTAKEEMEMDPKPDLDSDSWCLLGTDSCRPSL
Conditions: at 0.1 µM.

Test [11] addresses T4, Serine/threonine-protein kinase Nek9 (Homo sapiens). The conditions noted are these: at 1 µM.
Test [12] deals with Serine/threonine-protein kinase PLK1 (Homo sapiens) (UniProt P53350). Conditions: at 0.1 µM.
For test [13] the target is unchanged. Conditions: at 1 µM.
In test [14] the target is T5, Dual specificity protein kinase TTK (Homo sapiens) (UniProt P33981).
T5 sequence (whole entry): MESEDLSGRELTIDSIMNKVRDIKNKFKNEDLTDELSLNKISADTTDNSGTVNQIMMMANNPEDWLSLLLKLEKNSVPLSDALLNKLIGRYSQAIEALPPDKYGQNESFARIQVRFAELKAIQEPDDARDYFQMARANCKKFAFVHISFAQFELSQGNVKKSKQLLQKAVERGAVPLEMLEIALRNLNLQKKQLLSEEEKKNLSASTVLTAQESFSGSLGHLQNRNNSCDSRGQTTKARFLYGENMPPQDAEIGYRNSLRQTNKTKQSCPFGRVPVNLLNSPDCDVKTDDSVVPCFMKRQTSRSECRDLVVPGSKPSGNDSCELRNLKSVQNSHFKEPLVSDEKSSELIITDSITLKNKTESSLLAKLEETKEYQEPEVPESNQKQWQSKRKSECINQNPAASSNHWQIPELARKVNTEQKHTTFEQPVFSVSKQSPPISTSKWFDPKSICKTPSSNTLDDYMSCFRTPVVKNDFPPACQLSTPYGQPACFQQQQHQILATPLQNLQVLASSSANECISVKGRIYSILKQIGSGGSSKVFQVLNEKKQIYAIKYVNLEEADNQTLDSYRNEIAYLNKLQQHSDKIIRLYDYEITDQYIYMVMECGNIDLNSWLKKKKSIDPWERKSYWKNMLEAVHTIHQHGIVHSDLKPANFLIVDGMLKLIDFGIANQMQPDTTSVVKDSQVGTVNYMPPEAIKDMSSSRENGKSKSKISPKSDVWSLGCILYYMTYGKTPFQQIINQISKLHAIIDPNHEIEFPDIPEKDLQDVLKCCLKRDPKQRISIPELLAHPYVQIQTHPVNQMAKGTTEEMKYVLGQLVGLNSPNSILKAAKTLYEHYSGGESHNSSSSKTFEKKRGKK
The conditions noted are these: at 0.1 µM.

Test [15] concerns T6, Receptor-type tyrosine-protein kinase FLT3 (Homo sapiens), P36888 [D835Y].
T6 sequence (whole entry): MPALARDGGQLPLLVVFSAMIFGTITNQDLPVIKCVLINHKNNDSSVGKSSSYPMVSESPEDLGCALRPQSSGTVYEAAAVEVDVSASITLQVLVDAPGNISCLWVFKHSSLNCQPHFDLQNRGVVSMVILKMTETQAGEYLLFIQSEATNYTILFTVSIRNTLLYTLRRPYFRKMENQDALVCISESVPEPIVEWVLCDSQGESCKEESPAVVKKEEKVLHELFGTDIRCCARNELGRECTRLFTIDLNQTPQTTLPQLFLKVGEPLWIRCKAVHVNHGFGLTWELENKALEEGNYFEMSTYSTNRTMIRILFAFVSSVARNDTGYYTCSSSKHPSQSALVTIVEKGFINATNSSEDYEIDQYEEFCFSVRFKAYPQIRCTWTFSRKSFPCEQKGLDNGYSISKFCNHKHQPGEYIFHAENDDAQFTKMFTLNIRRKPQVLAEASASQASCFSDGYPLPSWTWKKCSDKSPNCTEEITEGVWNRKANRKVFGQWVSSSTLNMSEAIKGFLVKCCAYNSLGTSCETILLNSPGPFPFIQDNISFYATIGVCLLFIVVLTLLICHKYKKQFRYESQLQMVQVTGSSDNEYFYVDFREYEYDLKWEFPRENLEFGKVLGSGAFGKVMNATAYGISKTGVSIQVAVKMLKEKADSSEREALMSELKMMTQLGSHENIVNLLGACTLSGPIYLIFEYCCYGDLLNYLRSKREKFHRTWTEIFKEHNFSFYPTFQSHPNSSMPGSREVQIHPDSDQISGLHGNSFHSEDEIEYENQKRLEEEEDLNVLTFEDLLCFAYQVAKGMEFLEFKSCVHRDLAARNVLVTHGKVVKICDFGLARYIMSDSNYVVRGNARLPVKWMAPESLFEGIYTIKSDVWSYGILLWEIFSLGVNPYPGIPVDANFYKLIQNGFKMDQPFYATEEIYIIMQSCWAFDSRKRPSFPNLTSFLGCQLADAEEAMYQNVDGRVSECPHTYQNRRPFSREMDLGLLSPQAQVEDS
Conditions: at 1 µM.

The target of test [16] is Vascular endothelial growth factor receptor 3 (Homo sapiens) (UniProt P35916). The conditions noted are these: at 0.1 µM.
Test [17] has the same target. The conditions noted are these: at 1 µM.
For test [18], the target named is Macrophage colony-stimulating factor 1 receptor (Homo sapiens) (UniProt P07333). Conditions: at 0.1 µM.
The target is the same in test [19]. The conditions noted are these: at 1 µM.
Test [20] addresses Tyrosine-protein kinase Fyn (Homo sapiens) (UniProt P06241). The conditions noted are these: at 0.1 µM.

Each structure is given as a SMILES string.

One may read the inhibition as the drop in the measured response relative to a control, in per cent.

Macrophage colony-stimulating factor 1 receptor (Homo sapiens), sequence (P07333 whole entry): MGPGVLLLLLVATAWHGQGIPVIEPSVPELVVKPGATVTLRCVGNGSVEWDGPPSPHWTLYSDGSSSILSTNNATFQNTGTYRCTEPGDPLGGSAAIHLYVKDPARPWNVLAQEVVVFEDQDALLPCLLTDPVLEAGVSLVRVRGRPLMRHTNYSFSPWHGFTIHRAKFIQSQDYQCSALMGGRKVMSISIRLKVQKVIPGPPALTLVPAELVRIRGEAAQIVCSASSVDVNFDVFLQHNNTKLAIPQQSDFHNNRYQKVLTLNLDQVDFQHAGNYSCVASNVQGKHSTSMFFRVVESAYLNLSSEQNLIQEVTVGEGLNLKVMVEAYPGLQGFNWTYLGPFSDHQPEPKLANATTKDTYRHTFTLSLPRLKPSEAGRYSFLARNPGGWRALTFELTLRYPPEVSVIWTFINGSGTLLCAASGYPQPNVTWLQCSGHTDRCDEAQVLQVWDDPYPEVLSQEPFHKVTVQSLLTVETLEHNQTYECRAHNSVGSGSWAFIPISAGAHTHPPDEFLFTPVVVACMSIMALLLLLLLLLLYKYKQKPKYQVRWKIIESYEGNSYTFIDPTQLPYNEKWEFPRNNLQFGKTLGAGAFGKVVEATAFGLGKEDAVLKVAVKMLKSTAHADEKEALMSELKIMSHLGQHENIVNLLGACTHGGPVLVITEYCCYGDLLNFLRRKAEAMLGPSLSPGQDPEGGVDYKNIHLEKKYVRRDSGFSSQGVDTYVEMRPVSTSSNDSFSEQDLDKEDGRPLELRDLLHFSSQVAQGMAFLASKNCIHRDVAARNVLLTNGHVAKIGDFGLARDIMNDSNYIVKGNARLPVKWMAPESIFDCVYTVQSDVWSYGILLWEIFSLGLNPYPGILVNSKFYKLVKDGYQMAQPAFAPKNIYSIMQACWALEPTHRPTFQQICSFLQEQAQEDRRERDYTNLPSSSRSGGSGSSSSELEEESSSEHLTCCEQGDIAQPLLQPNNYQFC
Serine/threonine-protein kinase Nek6 (Homo sapiens), sequence (Q9HC98 whole entry): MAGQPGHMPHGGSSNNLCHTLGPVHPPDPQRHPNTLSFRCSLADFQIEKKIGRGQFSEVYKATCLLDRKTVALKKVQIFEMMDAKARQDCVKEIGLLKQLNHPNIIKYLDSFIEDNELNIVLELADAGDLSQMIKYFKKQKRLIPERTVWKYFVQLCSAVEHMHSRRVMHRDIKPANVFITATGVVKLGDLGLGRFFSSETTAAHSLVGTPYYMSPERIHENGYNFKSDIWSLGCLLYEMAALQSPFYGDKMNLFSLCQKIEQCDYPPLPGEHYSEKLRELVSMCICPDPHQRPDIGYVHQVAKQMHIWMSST
Vascular endothelial growth factor receptor 3 (Homo sapiens), sequence (P35916 whole entry): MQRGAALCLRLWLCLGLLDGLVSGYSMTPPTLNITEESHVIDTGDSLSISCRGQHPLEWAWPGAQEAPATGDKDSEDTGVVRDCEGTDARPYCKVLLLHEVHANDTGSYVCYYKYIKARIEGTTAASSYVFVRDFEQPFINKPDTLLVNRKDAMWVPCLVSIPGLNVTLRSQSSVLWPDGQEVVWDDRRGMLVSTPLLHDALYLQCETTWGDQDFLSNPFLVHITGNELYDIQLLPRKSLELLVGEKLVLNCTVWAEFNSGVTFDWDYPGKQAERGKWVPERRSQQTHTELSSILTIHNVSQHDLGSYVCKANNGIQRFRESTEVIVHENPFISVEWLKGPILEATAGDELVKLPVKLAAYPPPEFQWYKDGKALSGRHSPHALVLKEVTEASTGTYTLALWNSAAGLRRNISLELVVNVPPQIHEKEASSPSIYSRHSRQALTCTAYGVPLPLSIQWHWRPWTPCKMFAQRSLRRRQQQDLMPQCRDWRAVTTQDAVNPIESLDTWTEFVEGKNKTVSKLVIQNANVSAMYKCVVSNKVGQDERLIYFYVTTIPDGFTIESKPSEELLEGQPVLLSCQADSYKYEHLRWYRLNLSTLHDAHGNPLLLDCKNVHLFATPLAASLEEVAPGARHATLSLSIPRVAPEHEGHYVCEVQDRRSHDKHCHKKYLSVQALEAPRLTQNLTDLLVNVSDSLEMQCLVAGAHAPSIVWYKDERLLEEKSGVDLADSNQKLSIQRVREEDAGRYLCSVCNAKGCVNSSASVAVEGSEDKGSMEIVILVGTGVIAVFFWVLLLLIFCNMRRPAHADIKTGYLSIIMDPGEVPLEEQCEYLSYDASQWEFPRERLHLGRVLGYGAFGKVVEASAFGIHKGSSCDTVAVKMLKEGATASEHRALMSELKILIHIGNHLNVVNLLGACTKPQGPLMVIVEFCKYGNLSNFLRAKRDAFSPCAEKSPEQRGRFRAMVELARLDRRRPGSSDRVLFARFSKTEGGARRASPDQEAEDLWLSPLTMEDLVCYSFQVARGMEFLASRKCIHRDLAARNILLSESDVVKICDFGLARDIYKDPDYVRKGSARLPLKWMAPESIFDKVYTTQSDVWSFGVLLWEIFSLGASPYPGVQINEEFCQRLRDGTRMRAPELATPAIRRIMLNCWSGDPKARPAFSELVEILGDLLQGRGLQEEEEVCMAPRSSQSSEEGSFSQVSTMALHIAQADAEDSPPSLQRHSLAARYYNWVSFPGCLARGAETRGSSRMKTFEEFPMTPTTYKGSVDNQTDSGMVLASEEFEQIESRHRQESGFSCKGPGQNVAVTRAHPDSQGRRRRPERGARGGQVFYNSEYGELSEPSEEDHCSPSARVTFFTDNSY
Serine/threonine-protein kinase Nek7 (Homo sapiens), sequence (Q8TDX7 whole entry, looked up): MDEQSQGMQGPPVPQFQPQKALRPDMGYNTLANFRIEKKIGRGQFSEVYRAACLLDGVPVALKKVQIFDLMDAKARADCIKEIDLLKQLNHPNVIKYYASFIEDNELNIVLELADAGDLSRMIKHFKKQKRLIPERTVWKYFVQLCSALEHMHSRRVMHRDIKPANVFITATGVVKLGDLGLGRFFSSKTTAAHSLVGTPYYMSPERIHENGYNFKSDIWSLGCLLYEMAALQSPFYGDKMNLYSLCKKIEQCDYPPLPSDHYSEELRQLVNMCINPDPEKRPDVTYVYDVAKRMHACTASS
Serine/threonine-protein kinase PLK1 (Homo sapiens), sequence (P53350 whole entry): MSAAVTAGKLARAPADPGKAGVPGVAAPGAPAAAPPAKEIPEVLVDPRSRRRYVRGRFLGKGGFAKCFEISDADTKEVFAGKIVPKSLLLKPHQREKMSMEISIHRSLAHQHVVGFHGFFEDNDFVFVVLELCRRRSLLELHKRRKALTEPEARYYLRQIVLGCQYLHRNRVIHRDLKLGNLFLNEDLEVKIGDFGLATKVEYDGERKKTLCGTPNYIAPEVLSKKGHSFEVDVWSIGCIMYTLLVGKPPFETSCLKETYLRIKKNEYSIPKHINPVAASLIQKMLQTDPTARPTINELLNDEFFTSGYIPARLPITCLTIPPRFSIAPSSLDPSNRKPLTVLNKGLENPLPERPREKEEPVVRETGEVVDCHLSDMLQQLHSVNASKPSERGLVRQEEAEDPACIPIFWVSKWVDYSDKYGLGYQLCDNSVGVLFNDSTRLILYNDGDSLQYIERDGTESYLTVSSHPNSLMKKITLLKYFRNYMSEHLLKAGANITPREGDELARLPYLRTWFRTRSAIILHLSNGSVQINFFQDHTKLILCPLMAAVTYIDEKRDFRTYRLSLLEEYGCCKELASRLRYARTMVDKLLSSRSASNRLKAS
Tyrosine-protein kinase Fyn (Homo sapiens), sequence (P06241 2-537 limits assumed): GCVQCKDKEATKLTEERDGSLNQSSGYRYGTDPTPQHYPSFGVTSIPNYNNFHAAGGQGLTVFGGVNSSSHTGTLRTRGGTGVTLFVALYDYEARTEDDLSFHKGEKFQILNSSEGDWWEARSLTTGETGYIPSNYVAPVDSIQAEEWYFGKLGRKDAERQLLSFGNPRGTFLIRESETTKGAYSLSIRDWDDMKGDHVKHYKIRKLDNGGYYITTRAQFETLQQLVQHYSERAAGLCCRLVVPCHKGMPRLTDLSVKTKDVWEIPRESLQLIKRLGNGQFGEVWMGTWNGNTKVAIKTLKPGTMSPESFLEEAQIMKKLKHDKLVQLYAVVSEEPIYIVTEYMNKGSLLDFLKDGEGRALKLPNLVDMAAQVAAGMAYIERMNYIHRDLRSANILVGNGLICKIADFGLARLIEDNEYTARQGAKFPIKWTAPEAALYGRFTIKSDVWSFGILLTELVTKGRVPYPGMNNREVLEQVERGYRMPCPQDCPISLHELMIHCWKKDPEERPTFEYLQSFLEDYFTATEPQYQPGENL

Turning to `NS(=O)(=O)c1ccc(N/N=C2\C(=O)Nc3cccc(CCc4ccncc4)c32)cc1`, the inhibition in test [1] is 3.03%; in test [2], 2.1%; in test [3], 1.7%; in test [4] it was 1.25%; in [5], 0.63%; in test [6] it was -2.2%. Also, the inhibition in [7] is -0.1%; in [8], 0.71%; in test [9] it was 0.86%; in test [10], 2.93%; in test [11] it was -6.07%; in [12], -0.07%. In addition, the inhibition worked out at 1.59% in test [13]; 20.8% in test [14]; 64% in [15]; 30.1% in [16]; 47.9% in test [17]; 39.9% in test [18]. Moreover, the inhibition in test [19] amounted to 46.2%; in test [20], 2.64%.

These data come from ChEMBL document CHEMBL1961873, “Compounds: GSK PKIS; Assays: Nanosyn kinase panel” (2012).
